Assay results reported in the supplement of paper PMC10369915.

Target: SHP2 N-SH2 domain T42A
Test: log2 enrichment relative to wild-type ITIM peptide; higher = stronger binding

Binder: VFSVDYGCLDF [PD-1 ITIM pTyr223 peptide variant E225C]
- log2 enrichment: -0.897

Binder: VFAVDYGELDF [PD-1 ITIM pTyr223 peptide variant S220A]
- log2 enrichment: -0.133

Binder: VFSVDYNELDF [PD-1 ITIM pTyr223 peptide variant G224N]
- log2 enrichment: -0.336

Binder: EFSVDYGELDF [PD-1 ITIM pTyr223 peptide variant V218E]
- log2 enrichment: -0.155

Binder: VFSVDYCELDF [PD-1 ITIM pTyr223 peptide variant G224C]
- log2 enrichment: -0.184

Binder: VFSADYGELDF [PD-1 ITIM pTyr223 peptide variant V221A]
- log2 enrichment: -1.17

Binder: VFTVDYGELDF [PD-1 ITIM pTyr223 peptide variant S220T]
- log2 enrichment: 0.338

Binder: VFSTDYGELDF [PD-1 ITIM pTyr223 peptide variant V221T]
- log2 enrichment: -0.962

Binder: AFSVDYGELDF [PD-1 ITIM pTyr223 peptide variant V218A]
- log2 enrichment: 0.0307

Binder: VFDVDYGELDF [PD-1 ITIM pTyr223 peptide variant S220D]
- log2 enrichment: -0.682

Binder: VFSVDYGELDQ [PD-1 ITIM pTyr223 peptide variant F228Q]
- log2 enrichment: -1.43

Binder: VFSDDYGELDF [PD-1 ITIM pTyr223 peptide variant V221D]
- log2 enrichment: -1.38

Binder: VFSVDYGELDG [PD-1 ITIM pTyr223 peptide variant F228G]
- log2 enrichment: -1.54

Binder: VFSEDYGELDF [PD-1 ITIM pTyr223 peptide variant V221E]
- log2 enrichment: -1.41

Binder: VNSVDYGELDF [PD-1 ITIM pTyr223 peptide variant F219N]
- log2 enrichment: 0.243

Binder: VCSVDYGELDF [PD-1 ITIM pTyr223 peptide variant F219C]
- log2 enrichment: -0.255

Binder: VFSVDYDELDF [PD-1 ITIM pTyr223 peptide variant G224D]
- log2 enrichment: -0.746

Binder: VFSVDYGELDE [PD-1 ITIM pTyr223 peptide variant F228E]
- log2 enrichment: -1.51

Binder: VFSVDYEELDF [PD-1 ITIM pTyr223 peptide variant G224E]
- log2 enrichment: -0.506

Binder: VFSVDYGELCF [PD-1 ITIM pTyr223 peptide variant D227C]
- log2 enrichment: -0.854

Binder: VFSVDYGDLDF [PD-1 ITIM pTyr223 peptide variant E225D]
- log2 enrichment: -0.183

Binder: VFQVDYGELDF [PD-1 ITIM pTyr223 peptide variant S220Q]
- log2 enrichment: -0.0797

Binder: VFCVDYGELDF [PD-1 ITIM pTyr223 peptide variant S220C]
- log2 enrichment: -0.382

Binder: VFEVDYGELDF [PD-1 ITIM pTyr223 peptide variant S220E]
- log2 enrichment: -0.481

Binder: VFSNDYGELDF [PD-1 ITIM pTyr223 peptide variant V221N]
- log2 enrichment: -1.45

Binder: VFSVDYGELDN [PD-1 ITIM pTyr223 peptide variant F228N]
- log2 enrichment: -1.38

Binder: VFNVDYGELDF [PD-1 ITIM pTyr223 peptide variant S220N]
- log2 enrichment: -0.0661

Binder: VFSVDYGALDF [PD-1 ITIM pTyr223 peptide variant E225A]
- log2 enrichment: -0.501

Binder: VFSVAYGELDF [PD-1 ITIM pTyr223 peptide variant D222A]
- log2 enrichment: 1.52

Binder: VFSVDYGELDC [PD-1 ITIM pTyr223 peptide variant F228C]
- log2 enrichment: -1.54

Binder: VFSVDYGEQDF [PD-1 ITIM pTyr223 peptide variant L226Q]
- log2 enrichment: -1.5

Binder: VFSVDYGETDF [PD-1 ITIM pTyr223 peptide variant L226T]
- log2 enrichment: -1.57

Binder: VFSVDYAELDF [PD-1 ITIM pTyr223 peptide variant G224A]
- log2 enrichment: 1

Binder: QFSVDYGELDF [PD-1 ITIM pTyr223 peptide variant V218Q]
- log2 enrichment: 0.0173

Binder: VFSVDYGQLDF [PD-1 ITIM pTyr223 peptide variant E225Q]
- log2 enrichment: 0.0512

Binder: VFSVDYGSLDF [PD-1 ITIM pTyr223 peptide variant E225S]
- log2 enrichment: -0.714

Binder: NFSVDYGELDF [PD-1 ITIM pTyr223 peptide variant V218N]
- log2 enrichment: 0.14

Binder: VFSVDYGGLDF [PD-1 ITIM pTyr223 peptide variant E225G]
- log2 enrichment: -1.11

Binder: VFSVDYGELTF [PD-1 ITIM pTyr223 peptide variant D227T]
- log2 enrichment: -0.714

Binder: TFSVDYGELDF [PD-1 ITIM pTyr223 peptide variant V218T]
- log2 enrichment: -0.0485

Binder: VFSVDYGENDF [PD-1 ITIM pTyr223 peptide variant L226N]
- log2 enrichment: -1.33

Binder: VFSVDYGESDF [PD-1 ITIM pTyr223 peptide variant L226S]
- log2 enrichment: -1.51

Binder: VFSVDYTELDF [PD-1 ITIM pTyr223 peptide variant G224T]
- log2 enrichment: 0.883

Binder: VFSVDYSELDF [PD-1 ITIM pTyr223 peptide variant G224S]
- log2 enrichment: 0.528

Binder: VFSVDYGELDD [PD-1 ITIM pTyr223 peptide variant F228D]
- log2 enrichment: -1.56

Binder: VFSVTYGELDF [PD-1 ITIM pTyr223 peptide variant D222T]
- log2 enrichment: 0.636

Binder: VFSVDYGEEDF [PD-1 ITIM pTyr223 peptide variant L226E]
- log2 enrichment: -1.51

Binder: VFSVDYGEADF [PD-1 ITIM pTyr223 peptide variant L226A]
- log2 enrichment: -1.51

Binder: VFSVDYGELGF [PD-1 ITIM pTyr223 peptide variant D227G]
- log2 enrichment: -1.31

Binder: VFGVDYGELDF [PD-1 ITIM pTyr223 peptide variant S220G]
- log2 enrichment: -0.124

Binder: VTSVDYGELDF [PD-1 ITIM pTyr223 peptide variant F219T]
- log2 enrichment: 0.41

Binder: VFSVDYQELDF [PD-1 ITIM pTyr223 peptide variant G224Q]
- log2 enrichment: -0.168

Binder: SFSVDYGELDF [PD-1 ITIM pTyr223 peptide variant V218S]
- log2 enrichment: 0.0685

Binder: VFSVDYGELQF [PD-1 ITIM pTyr223 peptide variant D227Q]
- log2 enrichment: -0.79

Binder: VFSVDYGELDS [PD-1 ITIM pTyr223 peptide variant F228S]
- log2 enrichment: -1.4

Binder: VGSVDYGELDF [PD-1 ITIM pTyr223 peptide variant F219G]
- log2 enrichment: 0.639

Binder: GFSVDYGELDF [PD-1 ITIM pTyr223 peptide variant V218G]
- log2 enrichment: 0.152

Binder: VFSCDYGELDF [PD-1 ITIM pTyr223 peptide variant V221C]
- log2 enrichment: -0.523

Binder: VFSVDYGELDA [PD-1 ITIM pTyr223 peptide variant F228A]
- log2 enrichment: -1.56

Binder: VHSVDYGELDF [PD-1 ITIM pTyr223 peptide variant F219H]
- log2 enrichment: 0.536
